# Assay results published in PubChem BioAssay.
# Records with an inconclusive call do not appear. The source made the active and inactive calls.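 How the source made its calls, unless noted: active means viability at or below 27.92% in each of two runs, the all-compound median minus 4 SD; inconclusive means no clear call, values can overlap the other calls; inactive means the rest.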
# Columns and labels:
# [1] = Her2 expression decrease, cell viability multiplex – SKBR3 breast tumor cells, AlphaScreen, ATP viability, primary screen (AID 461;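 active means Her2 level under about 52% in both replicate screens, with viability over 70% of control, limit read from the data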;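 on Her2 level: lower value means less Her2 protein in the cells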;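 on viability: percent of carrier control wells set as 100% viability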); settings: SKBR3 Her2 protein level, 18-24 h, measured here: SKBR3 viability, ATP luminescence, at 10 µM
# [2] = molecular target: Receptor tyrosine-protein kinase erbB-2 (Homo sapiens) (UniProt P04626); experiment: as above; settings: 18-24 h, at 10 µM, stronger effect = lower value
# Chain of Receptor tyrosine-protein kinase erbB-2 (Homo sapiens) (P04626 whole entry, looked up): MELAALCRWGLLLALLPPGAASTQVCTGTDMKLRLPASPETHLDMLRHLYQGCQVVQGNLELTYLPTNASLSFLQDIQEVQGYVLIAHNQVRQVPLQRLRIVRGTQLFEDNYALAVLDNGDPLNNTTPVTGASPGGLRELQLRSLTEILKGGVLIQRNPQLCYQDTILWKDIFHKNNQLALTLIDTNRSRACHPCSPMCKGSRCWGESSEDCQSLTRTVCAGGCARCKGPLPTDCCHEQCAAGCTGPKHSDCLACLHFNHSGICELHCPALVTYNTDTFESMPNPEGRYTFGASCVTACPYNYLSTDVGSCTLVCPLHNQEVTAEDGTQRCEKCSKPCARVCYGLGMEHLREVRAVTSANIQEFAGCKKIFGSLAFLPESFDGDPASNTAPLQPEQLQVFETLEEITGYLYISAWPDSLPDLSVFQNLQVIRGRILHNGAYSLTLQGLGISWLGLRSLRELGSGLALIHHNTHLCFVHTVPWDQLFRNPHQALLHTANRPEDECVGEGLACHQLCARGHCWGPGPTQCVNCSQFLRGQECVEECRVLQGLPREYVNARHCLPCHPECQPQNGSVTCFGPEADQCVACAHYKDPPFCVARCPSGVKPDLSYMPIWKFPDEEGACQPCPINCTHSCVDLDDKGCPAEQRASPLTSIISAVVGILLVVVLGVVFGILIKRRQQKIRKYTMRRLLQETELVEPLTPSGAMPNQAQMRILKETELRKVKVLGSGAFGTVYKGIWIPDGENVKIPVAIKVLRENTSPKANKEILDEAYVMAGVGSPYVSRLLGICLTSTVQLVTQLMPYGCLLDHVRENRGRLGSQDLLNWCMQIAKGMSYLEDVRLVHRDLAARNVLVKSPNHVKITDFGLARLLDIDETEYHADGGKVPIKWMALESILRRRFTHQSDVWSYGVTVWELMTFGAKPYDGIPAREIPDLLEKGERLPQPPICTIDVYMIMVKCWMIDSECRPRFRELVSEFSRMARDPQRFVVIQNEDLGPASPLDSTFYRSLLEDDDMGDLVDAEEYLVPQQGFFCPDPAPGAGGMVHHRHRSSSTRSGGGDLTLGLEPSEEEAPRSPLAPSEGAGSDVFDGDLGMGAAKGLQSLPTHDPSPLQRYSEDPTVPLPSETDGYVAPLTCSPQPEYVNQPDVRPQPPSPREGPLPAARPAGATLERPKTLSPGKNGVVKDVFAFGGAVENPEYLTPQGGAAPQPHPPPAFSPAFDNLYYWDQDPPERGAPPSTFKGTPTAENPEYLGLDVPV
# [3] = reduced viability of SK-BR-3 breast cancer cells – cell-based, 24 h, human, pilot screen (AID 572;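 active means viability at or below 10% of carrier control in both of two separate runs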;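 further: compound exposure lasted between 18 and 24 h rather than exactly 24 h; 100% = carrier-treated control wells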); settings: SK-BR-3 viability, CellTiter-Glo luminescence, at 10 µM, stronger effect = lower value
# [4] = HUVEC growth inhibition – cell-based, human, primary screen (AID 575;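 active means viability at or below 30% in both replicate assays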;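 further: 100% = median of untreated cell wells with 0.1% DMSO on each plate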); settings: HUVEC proliferation, CellTiter-Glo luminescence, 72 h; at 10 µM; stronger effect = lower value
# [5] = H69AR cell proliferation blockers – human, duplicate replicates, primary screen (AID 580;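 active means viability at or under a set limit in both replicates, limit being median viability minus 3 SD, cut at about 48% in these data, passing the limit was not always enough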;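 further: 100% = mean luminescence of untreated wells and 0% = no signal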); settings: H69AR lung tumor cells viability, ATP luminescence, 72 h; at 10 µM; stronger effect = lower value
# [6] = MRP1 drug-resistance reversers in H69AR cells – cell-based, doxorubicin co-treatment, pilot screen (AID 601;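 active means viability loss from added drug above about 55%, and viability with drug at most 40%, in both replicates, limit read from the data, passing the limit was not always enough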); settings: CellTiter-Glo, 72 h, at 10 µM; for differential viability (reversal): stronger effect = higher value
# [7] = yeast transport mutant growth inhibition pilot in 384-well plates, post-Golgi transport modulator project (AID 636; in the data active means inhibition above about 31%); settings: absorbance 615 nm, about 18 h, stronger effect = higher value
# [8] = growth suppression of yeast trafficking mutant, preliminary HTS, modulators of trafficking downstream of Golgi apparatus project, 1536-format plate, OD 615 nm (AID 637; in the data active means inhibition above about 30%); settings: yeast transport mutant growth, absorbance 615 nm, 18 h; stronger effect = higher value
# [9] = S. cerevisiae growth inhibition in permissive medium (OD615), pilot counter-assay for S. cerevisiae lifespan shortening project, permissive growth control (AID 705;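 active means growth inhibition above 25% in both replicates, a cutoff set 3 SD above the mean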); settings: OD615, 24 h, at 10 µM, stronger effect = higher value
# [10] = S. cerevisiae growth inhibition in restrictive medium, OD615, pilot screen, restrictive growth control, yeast lifespan reduction project (AID 706;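 active means growth inhibition above a set limit, 3 SD over mean compound inhibition, in both replicates, cut at about 43% in these data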;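 further: modified DeaD lifespan yeast strain shifted to restrictive glucose medium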); settings: OD615, 48 h, at 10 µM, stronger effect = higher value
# [11] = doxorubicin toxicity protection in MRP-1 cells – H69AR cells, CellTiter-Glo, duplicate, MRP-1 activator project, pilot screen (AID 807;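 active means viability increase at or above a cutoff of the median across tested compounds plus 3 SD, cut at about 8.5% in these data, passing the limit was not always enough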;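 further: compound pretreatment 18-22 h then 72 h combined with doxorubicin; 0% = doxorubicin alone and 100% = vehicle without doxorubicin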); settings: H69AR viability with doxorubicin, CellTiter-Glo luminescence; at 10 µM; stronger effect = higher value
# [12] = viability of HCT116 without oncogenic beta-catenin – human colon tumor cells, pilot screen (AID 823;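 active means cell viability at or below a set limit in both duplicate runs, the limit being the all-compound median minus 4 SD, cut at about 23% in these data, passing the limit was not always enough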;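 further: 0% = wells killed by 20 µM Hyamine and 100% = untreated DMSO cell wells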); settings: HCT116 beta-catenin knockout viability, CellTiter-Glo, 60 h; at 10 µM; stronger effect = lower value
# [13] = viability of PTEN-null HCT116 cells – cell-based, HCT116 clonal line, CellTiter-Glo, pilot screen (AID 824); settings: HCT116 PTEN-deleted viability, 60 h, at 10 µM, stronger effect = lower value;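 further: 0% = 20 µM Hyamine control and 100% = vehicle cell control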
# [14] = RAM pathway blockade in budding yeast – dse1pr::URA3 reporter, 5-FOA selection, pilot screen (AID 869;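 active means inhibition over a set limit, the all-compound mean plus 3 SD, in both replicate runs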;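 further: 0% = DMSO wells with no growth and 100% = 10 µM 1-NA-PP1 with full growth; RAM network block rescues cells from 5-FOA so hits raise OD615 growth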); settings: S. cerevisiae dse1pr::URA3 5-FOA growth, OD615, 2 d; at 10 µM; stronger effect = higher value; strain carries analog-sensitive mutant Cbk1 kinase
# [15] = RAM signaling pathway blockade in yeast – S. cerevisiae, Pdr1DBD-CYC8 efflux-inhibited sensitized strain, primary screen (AID 1298;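 active means RAM network inhibition above 8.4% in each of two replicates, 3 SD over the compound average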;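 further: 0% = DMSO untreated cells without growth and 100% = 10 µM 1-NA-PP1 full growth; higher means more yeast growth rescued from 5-FOA killing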); settings: S. cerevisiae cbk1-as DSE1-URA3 strain, 5-FOA growth OD615, 2 d; at 50 µM; stronger effect = higher value
# [16] = H69AR cells + 2 uM doxorubicin, measured here: viability with 2 uM doxorubicin, stronger effect = lower value
# [17] = H69AR cells, compound alone cytotoxicity
Compound,viability [1] [%],Her2 level [2],viability [3],viability [4],viability [5],differential viability (reversal) ([6]; H69AR cells + 2 uM doxorubicin),"viability [6, 16] [%]","viability [6, 17] [%]",inhibition [7],inhibition [8],growth inhibition [9],growth inhibition [10],viability increase [11],viability [12],viability [13],inhibition [14],RAM network inhibition [15]
CC(=O)Nc1cc(N2C(=O)CCC2=O)ccc1Cl,93,97% (inactive),93% (inactive),110% (inactive),103% (inactive),12.4% (inactive),90.5,103,0.4% (inactive),6.45% (inactive),-10.2% (inactive),-12.5% (inactive),-1.29% (inactive),102% (inactive),103% (inactive),1.19% (inactive),1.88% (inactive)
O=C(Nc1nnc(N2CCCCCC2)s1)c1cc(-c2ccc(Br)cc2)on1,97,106% (inactive),97% (inactive),99.2% (inactive),99.6% (inactive),13.1% (inactive),86.4,99.6,-5.13% (inactive),3.67% (inactive),-14.6% (inactive),-7.24% (inactive),2.89% (inactive),99.1% (inactive),95.2% (inactive),1.98% (inactive),9.45% (inactive)
Cc1ccc2c(c1)-c1c(cnn1CC(=O)NC(C)CCc1ccco1)CO2 (stereo not given),85.5,87% (inactive),85.5% (inactive),91.5% (inactive),85.9% (inactive),-5.22% (inactive),91.1,85.9,-4.36% (inactive),0.83% (inactive),-10.4% (inactive),-5.76% (inactive),-3.78% (inactive),88.8% (inactive),87% (inactive),2.04% (inactive),7.88% (inactive)
CCCCCn1c(CN2CCN(C(=O)c3ccco3)CC2)nc2c1c(=O)n(C)c(=O)n2C,96.5,103% (inactive),96.5% (inactive),92.8% (inactive),77.5% (inactive),27.9% (inactive),49.5,77.5,-5.6% (inactive),-5.83% (inactive),-0.285% (inactive),-8.78% (inactive),-2.57% (inactive),93.6% (inactive),93.2% (inactive),-0.2% (inactive),1.17% (inactive)
Oc1ccc(Cl)cc1-c1cc(-c2ccccc2)n[nH]1,55.5,61% (inactive),55.5% (inactive),7.56% (active),6.37% (active),-7.55% (inactive),13.9,6.37,-0.53% (inactive),100% (active),-1.5% (inactive),-6.9% (inactive),-7.82% (inactive),16% (active),23.1% (active),1.59% (inactive),8.32% (inactive)
